These results are taken from PMC7819943, “Rice protein-binding microarrays: a tool to detect cis-acting elements near promoter regions in rice”.

Whole data set: some 39,000 sequences, median “fluorescence intensity (a.u.)” near 4,300, cut for the highest 2% near 39,000. What follows is part of a selection rich in the highest values, with near analogues and random picks from the rest.

This assay deals with T1, OsSMF1 (Oryza sativa, UniProt Q6ZLB0 1-436).
T1 sequence: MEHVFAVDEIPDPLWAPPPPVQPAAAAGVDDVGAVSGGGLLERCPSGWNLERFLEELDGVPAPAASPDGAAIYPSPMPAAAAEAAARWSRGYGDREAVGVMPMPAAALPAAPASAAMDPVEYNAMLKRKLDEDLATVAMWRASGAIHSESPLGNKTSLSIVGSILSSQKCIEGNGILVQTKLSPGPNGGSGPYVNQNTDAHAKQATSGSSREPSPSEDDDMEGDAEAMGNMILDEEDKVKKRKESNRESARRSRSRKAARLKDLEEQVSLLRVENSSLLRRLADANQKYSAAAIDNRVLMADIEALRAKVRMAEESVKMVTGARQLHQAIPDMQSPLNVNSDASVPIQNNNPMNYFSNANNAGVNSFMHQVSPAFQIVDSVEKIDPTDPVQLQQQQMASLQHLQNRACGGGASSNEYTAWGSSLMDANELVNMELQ
Kind of assay: protein-binding microarray (RPBM); PBS, 2% BSA, 51.3 ng/ul salmon testes DNA, 50 uM zinc acetate, 200 nM TF, 25 C, 1 h; high values mean tight binding. The settings on record: protein: recombinant; tags: N-terminal polyhistidine and DsRed monomer fusion (pET32a); chain copies: 2; label: CyDye5-dUTP incorporated in the synthesized complementary strand; 3' TTTTT single-stranded linker to array surface; dsDNA, one strand shown. The method, boiled down: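 Transcription factors, each fused N-terminally to a polyhistidine tag and DsRed, were expressed in E. coli BL21-CodonPlus and purified on Ni–NTA. A custom Agilent array was made double-stranded by primer extension with Cy5-dUTP and blocked with 2% BSA. It was incubated with 200 nM protein in PBS, 2% BSA, salmon testes DNA and 50 µM zinc acetate at 25 °C for 1 h, then washed. The binding signal is per-feature fluorescence intensity (arbitrary units) read on an Axon 4000B scanner.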
In the case of “CCAGCCCCGCGCCGGCCGCCGTCCGTCCGCCCGCGCGCGGCGGAGTCACCTAGTGCAG”, the binding signal is 3540 fluorescence intensity (a.u.). For “TAGCGCGGCTGCACAGTACAGTCCGACGTCACAGCTCACTCGGAGTCACCTAGTGCAG”, the binding signal was 49200 fluorescence intensity (a.u.).

On to “AGCTTCGCACTGGGCACGTGTGCCTGTGTGTGGGAGTCAGCGGAGTCACCTAGTGCAG”, for which the binding signal was 4070 fluorescence intensity (a.u.). The result for “TGCAGCGCCCTCAGCGTTTTGCGCTGCCGTGGCCATCACGCGGAGTCACCTAGTGCAG” reads 4300 fluorescence intensity (a.u.); that for “TTGTCCATCAATGGAGATGATGATGCCATGATCAAATGATCGGAGTCACCTAGTGCAG”, 3370 fluorescence intensity (a.u.); that for “TCCCGAAACCCGACACGCGGCACCGATCGATCGATCGATCCGGAGTCACCTAGTGCAG”, 3240 fluorescence intensity (a.u.). With “AATTTGGATTTGAATTATATCTGATTCAAATTTGAATTTGCGGAGTCACCTAGTGCAG” the figure was 3270 fluorescence intensity (a.u.); with “TACCAGTGTCACGCAGTGACGCAATGGATCATGCTATCCACGGAGTCACCTAGTGCAG”, 4450 fluorescence intensity (a.u.). For the sequence “GTAACTAAAGATACAAAATTATTAGTGTAACCGGAGGCATCGGAGTCACCTAGTGCAG”, the binding signal was 34600 fluorescence intensity (a.u.). With “TGGTGCTGTGGTGGTGGTGGTCATGGACTCATTGGGCATGCGGAGTCACCTAGTGCAG” the figure was 3180 fluorescence intensity (a.u.). Consider “TTATGGACTGATATGGGCCGTTGGATTGGTTTCGGTTTTGCGGAGTCACCTAGTGCAG”, for which the binding signal was 5480 fluorescence intensity (a.u.). The result for “ATGATAACTTTTATGGTTTTGGCCGTCTGGGGATCGGAATCGGAGTCACCTAGTGCAG” reads 65500 fluorescence intensity (a.u.).

Take “CTTCGGCCTTAGCTCCAAATCCGATGTAAATTTACCAAATCGGAGTCACCTAGTGCAG”: the binding signal was 61700 fluorescence intensity (a.u.).

As for “CATCCCCAAACTCCGCCGCCGCCGCCGTCACCGCCGCTCGCGGAGTCACCTAGTGCAG”, the binding signal was 3700 fluorescence intensity (a.u.). With “CCCACGTGAGTAAGCTCCTCCCTGCTGGTTTGATTCCCTTCGGAGTCACCTAGTGCAG” the figure was 4650 fluorescence intensity (a.u.). The result for “GTTCGCGGGCCGCGAACGTCCACGTACTAGACGCCCCTCACGGAGTCACCTAGTGCAG” reads 4050 fluorescence intensity (a.u.); that for “GTGTAGTTGGAGCGCGCGGTGGAAGATGAACAAGCTCAGCCGGAGTCACCTAGTGCAG”, 41200 fluorescence intensity (a.u.).

Regarding “CACCCGCCATCGTGGCGGACATTCCAGTATAGGTACGGCACGGAGTCACCTAGTGCAG”, the binding signal is 6150 fluorescence intensity (a.u.).

Turning to “AACGTCAAGTACTCACGTGGTCCACGAATATTTAAGCCTACGGAGTCACCTAGTGCAG”, the binding signal is 4480 fluorescence intensity (a.u.). With “TTCAAATGCCACCTAAGCGCCACGTCAACCCCATAGACTGCGGAGTCACCTAGTGCAG” the figure was 39500 fluorescence intensity (a.u.); with “CCCGCGGATCGATCGATCGCCGCCGCGCGCCTGGACGAGCCGGAGTCACCTAGTGCAG”, 3300 fluorescence intensity (a.u.); with “AAGTAGGCGTAGTTAAATCAAATGAGTGCTGTGCTGTCCACGGAGTCACCTAGTGCAG”, 3400 fluorescence intensity (a.u.). With “ATAGCCCGTCCTCTTCATGGACCACGGTGTACAGCTTGCTCGGAGTCACCTAGTGCAG” the figure was 3980 fluorescence intensity (a.u.); with “AGAAGAGGGAGACAGAGGATAGAGAGAAGAGGGCACTTCACGGAGTCACCTAGTGCAG”, 11900 fluorescence intensity (a.u.).

As to “CGGAGTGGCCAGCGTGGTGACAAGCGCGACGTGGCGGCTTCGGAGTCACCTAGTGCAG”, the binding signal was 6830 fluorescence intensity (a.u.). With “CCCTGCTCTGCCACGCCCGCCACCGTCTGCCGGCCTCTACCGGAGTCACCTAGTGCAG” the figure was 4730 fluorescence intensity (a.u.); with “AGTAACCGACTCCTTTCCAACGTGTTCCCCACGAAGCCGGCGGAGTCACCTAGTGCAG”, 4560 fluorescence intensity (a.u.); with “AATAAATAGGCCTGACGTGAGGCCCACTCGCCACGTCAGCCGGAGTCACCTAGTGCAG”, 44900 fluorescence intensity (a.u.). With “GACCTCGCGAACAGCCCACACGTACGTTACTGACGCCATACGGAGTCACCTAGTGCAG” the figure was 4360 fluorescence intensity (a.u.); with “CCACGCGTCGTCGACGTACTGCGCGATGACGGCGGACTCGCGGAGTCACCTAGTGCAG”, 4700 fluorescence intensity (a.u.); with “AATTGATCTTCAGAGCCCACGTAGGTATTAGACTTTCCTACGGAGTCACCTAGTGCAG”, 6290 fluorescence intensity (a.u.).

As for “CTCGATCACACACGGTGTCACAGTCACAGGTGCATTGACGCGGAGTCACCTAGTGCAG”, the binding signal was 7140 fluorescence intensity (a.u.). For the sequence “GATCTCCTTTACACGTGATGTTGACGTGGCGTTTAGGTGGCGGAGTCACCTAGTGCAG”, the binding signal was 26500 fluorescence intensity (a.u.). As for “AGAGAGAGGGGAGAGGGGTGGAAGGGGAATATGGTAGCTGCGGAGTCACCTAGTGCAG”, the binding signal is 3330 fluorescence intensity (a.u.). Take “CAACTGGCCATGTATGCACATGCACCCCAGAGACAACCTACGGAGTCACCTAGTGCAG”: the binding signal was 3420 fluorescence intensity (a.u.).

“GGCTGCTCATTGTCGTCTCATCTGGGCTTTTCAATGGGCTCGGAGTCACCTAGTGCAG”: the binding signal was 53700 fluorescence intensity (a.u.). Consider “ACATCTAAAAGTAACTTGAGTTTTCTAAGCAACACATAAGCGGAGTCACCTAGTGCAG”, for which the binding signal is 24700 fluorescence intensity (a.u.). With “TTGCTGCAGTTCTCGTATGCTTCCTAGTACTATCTGCGTTCGGAGTCACCTAGTGCAG” the figure was 3230 fluorescence intensity (a.u.). With “TAGCAAGAGACCTTGTTGAGCATGTCATCAATGTCAAGTGCGGAGTCACCTAGTGCAG” the figure was 4150 fluorescence intensity (a.u.); with “GCGAAGCAACATGCTGCTGCTCAAGAGGAGGAAGATGGTGCGGAGTCACCTAGTGCAG”, 3350 fluorescence intensity (a.u.).

Consider “TCCGCCGCCTCGGTCGGCTCACGCGTCCATGTCCATCCCGCGGAGTCACCTAGTGCAG”, for which the binding signal was 3600 fluorescence intensity (a.u.). With “ATGAAGGATGCTTAAAAGTCTATTTTGCCTCGGCAAAATACGGAGTCACCTAGTGCAG” the figure was 28700 fluorescence intensity (a.u.).

Regarding “GAGGACAGATCAAATGATTTTAATGACGAAACATGTGCTTCGGAGTCACCTAGTGCAG”, the binding signal was 4096 fluorescence intensity (a.u.).
